{"source": "paper PMC5540273", "about": "(PLoS ONE, 2017);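 also: KINOMEscan kinase panel screen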", "data": [{"test_system": "T1, DCAMKL2", "T1 construct": "gene DCLK2", "conditions": "concentration: 1 μM,replicates: in singlicate; n = 1", "units": {"%Inh": "%"}, "values": [{"smiles": "CCn1c(-c2nonc2N)nc2cncc(Br)c21", "note": "[SB-738004]", "%Inh": 2}, {"smiles": "O=C1NCCc2[nH]c(-c3ccncc3)cc21", "%Inh": 0}, {"smiles": "FC(F)(F)c1cc(Br)cc(Nc2nccc(-c3cnn4ncccc34)n2)c1", "note": "[GW810578]", "%Inh": 15}, {"smiles": "COc1cccc(OC)c1C(=O)Nc1cccc(-c2nn3ccccc3c2-c2ccnc(Nc3cccc(F)c3)n2)c1", "note": "[GSK361065]", "%Inh": 0}, {"smiles": "C[C@@H](Oc1cc(-n2cnc3cc(-c4ccncc4)ccc32)sc1C(N)=O)c1ccccc1Cl", "note": "[GSK479719]", "%Inh": 3}, {"smiles": "NC(=O)c1ccc(-c2cc3ncnc(SCC(=O)O)c3s2)cc1", "%Inh": 9}, {"smiles": "CC(C)S(=O)(=O)N1CCN(Cc2ccc3c(c2)nc(NC(=O)c2ccsc2)n3C[C@H](O)c2ccccc2)CC1", "note": "[GW635815]", "%Inh": 0}, {"smiles": "COc1cc2nccc(Nc3ccc(Oc4ccccc4)cc3)c2cc1OC.Cl", "note": "[GI261656]", "%Inh": 0}, {"smiles": "CS(=O)c1ccc(-c2coc3ccc(-c4n[nH]c(=O)o4)cc23)cc1", "note": "(centres unmarked)", "%Inh": 0}, {"smiles": "OCCn1cc(-c2cnc3nnn(Cc4ccc5ncccc5c4)c3n2)cn1", "%Inh": 0}, {"smiles": "COC(=O)c1cccc(NC(=O)NC2CCN(c3ccnc(Nc4cc(OC)c(OC)c(OC)c4)n3)C2)c1", "note": "(centres unmarked) [GSK1379767]", "%Inh": 0}, {"smiles": "O=c1[nH]cc(-c2ccc(O)cc2)c2sc(-c3ccncc3)cc12", "note": "[GSK1033723]", "%Inh": 6}, {"smiles": "COc1cc2ncn(-c3cc(OCC4CCCCC4)c(C(N)=O)s3)c2cc1OC", "note": "[GSK204559]", "%Inh": 25}, {"smiles": "Cc1cccc(-c2nc(Nc3ccncc3)c3sccc3n2)n1", "note": "[GW869641]", "%Inh": 21}, {"smiles": "O=C(Nc1ccc(Oc2ccc3nc(NC(=O)C4CC4)cn3n2)c(F)c1)c1cccn(-c2ccccc2)c1=O", "%Inh": 13}, {"smiles": "COC(=O)Nc1nc2cc(Oc3ccc(NC(=O)Nc4cc(C(F)(F)F)ccc4Cl)cc3)ccc2[nH]1.Cl", "note": "[GW697465]", "%Inh": 11}, {"smiles": "Cc1ccc(C(=O)Nc2ccc(Oc3ccc4nc(NC(=O)C5CC5)cn4c3)c(F)c2)c(=O)n1-c1ccccc1", "%Inh": 0}, {"smiles": "NC(=O)Nc1sc(-c2ccc(F)cc2)cc1C(N)=O", "note": "[GW789449]", "%Inh": 0}, {"smiles": "C[C@@H]1CNc2c(sc3ccc4nc(-c5ccncc5)ccc4c23)C(=O)N1", "%Inh": 0}, {"smiles": "CCN1CCN(CCCC(=O)Nc2n[nH]c3nc(-c4ccc(O)cc4)c(Br)cc23)CC1", "note": "[SB-731579]", "%Inh": 18}, {"smiles": "C[C@@H]1CNc2c(sc3ccc4nc(-c5ccc(O)cc5)ccc4c23)C(=O)N1", "%Inh": 0}, {"smiles": "Nc1nccc(-c2ccc3c(N)n[nH]c3c2)n1", "note": "[GSK1034945]", "%Inh": 0}, {"smiles": "c1ccc(Oc2ccc(Nc3ccnc4ccc(-c5ccccn5)cc34)cc2)cc1", "note": "[GW407034]", "%Inh": 0}, {"smiles": "CC(C(=O)NC1CCN(c2ccnc(Nc3ccc(F)cc3)n2)C1)c1ccc(Cl)cc1", "note": "(centres unmarked) [GSK1379713]", "%Inh": 12}, {"smiles": "CCn1c(-c2nonc2N)nc2cncc(CNC3CCNCC3)c21.Cl", "note": "[SB-747651]", "%Inh": 0}, {"smiles": "CN1CCN(CCCNc2nccc(-c3c(-c4ccc(F)cc4)nn4cc(C(N)=O)ccc34)n2)CC1", "note": "[GW622475]", "%Inh": 0}, {"smiles": "COc1cccc(CNC(=O)NC2CCN(c3ccnc(Nc4cc(OC)c(OC)c(OC)c4)n3)C2)c1", "note": "(centres unmarked) [GSK1379765]", "%Inh": 8}, {"smiles": "Cn1ccc2ncnc(Oc3ccc(NC(=O)Nc4cccc(C(F)(F)F)c4)c(F)c3)c21", "%Inh": 18}, {"smiles": "CC(=O)c1c(-c2ccncc2)[nH]c(-c2ccncc2)c1C", "note": "[GW493036]", "%Inh": 3}, {"smiles": "CCOC(=O)N1CCC(n2cnc(-c3ccc(F)cc3)c2-c2ccnc(N)n2)CC1", "note": "[SB-219952]", "%Inh": 15}, {"smiles": "C[C@@H](Oc1cc(-n2cnc3ccc(-c4ccncc4)cc32)sc1C(N)=O)c1ccccc1Cl", "note": "[GSK483724]", "%Inh": 18}, {"smiles": "CN(c1ccc2c(c1)nc(NCc1ccc(F)cc1)n2C)c1ccnc(Nc2ccc(CS(C)(=O)=O)cc2)n1.Cl", "note": "[GW813244]", "%Inh": 0}, {"smiles": "COc1cccc(C2=C(Nc3cccc(Cl)c3)C(=O)NC2=O)c1", "note": "[SB-341556]", "%Inh": 0}, {"smiles": "O=C(Nc1cccc(Oc2ccc3nccn3n2)c1)Nc1cccc(C(F)(F)F)c1", "%Inh": 15}, {"smiles": "O=C(NOCC1CC1)c1cc(Br)c(F)c(F)c1Nc1ccc(I)cc1Cl", "%Inh": 2}, {"smiles": "CN1CCN(CCNc2nc3cc(Oc4ccc(NC(=O)Nc5cc(C(F)(F)F)ccc5F)cc4)ccc3[nH]2)CC1.Cl.Cl", "note": "[GW768504]", "%Inh": 10}, {"smiles": "N#Cc1cccc(C(=O)NC2CCN(c3ccnc(Nc4ccc(F)cc4)n3)C2)c1", "note": "(centres unmarked) [GSK1379708]", "%Inh": 9}]}, {"test_system": "T2, DCAMKL3", "T2 construct": "gene DCLK3", "conditions": "concentration: 1 μM,replicates: in singlicate; n = 1", "units": {"%Inh": "%"}, "values": [{"smiles": "CCn1c(-c2nonc2N)nc2cncc(Br)c21", "note": "[SB-738004]", "%Inh": 7}, {"smiles": "O=C1NCCc2[nH]c(-c3ccncc3)cc21", "%Inh": 91.8}, {"smiles": "FC(F)(F)c1cc(Br)cc(Nc2nccc(-c3cnn4ncccc34)n2)c1", "note": "[GW810578]", "%Inh": 16}, {"smiles": "COc1cccc(OC)c1C(=O)Nc1cccc(-c2nn3ccccc3c2-c2ccnc(Nc3cccc(F)c3)n2)c1", "note": "[GSK361065]", "%Inh": 16}, {"smiles": "C[C@@H](Oc1cc(-n2cnc3cc(-c4ccncc4)ccc32)sc1C(N)=O)c1ccccc1Cl", "note": "[GSK479719]", "%Inh": 0}, {"smiles": "NC(=O)c1ccc(-c2cc3ncnc(SCC(=O)O)c3s2)cc1", "%Inh": 17}, {"smiles": "CC(C)S(=O)(=O)N1CCN(Cc2ccc3c(c2)nc(NC(=O)c2ccsc2)n3C[C@H](O)c2ccccc2)CC1", "note": "[GW635815]", "%Inh": 9}, {"smiles": "COc1cc2nccc(Nc3ccc(Oc4ccccc4)cc3)c2cc1OC.Cl", "note": "[GI261656]", "%Inh": 1}, {"smiles": "CS(=O)c1ccc(-c2coc3ccc(-c4n[nH]c(=O)o4)cc23)cc1", "note": "(centres unmarked)", "%Inh": 0}, {"smiles": "OCCn1cc(-c2cnc3nnn(Cc4ccc5ncccc5c4)c3n2)cn1", "%Inh": 0}, {"smiles": "COC(=O)c1cccc(NC(=O)NC2CCN(c3ccnc(Nc4cc(OC)c(OC)c(OC)c4)n3)C2)c1", "note": "(centres unmarked) [GSK1379767]", "%Inh": 0}, {"smiles": "O=c1[nH]cc(-c2ccc(O)cc2)c2sc(-c3ccncc3)cc12", "note": "[GSK1033723]", "%Inh": 5}, {"smiles": "COc1cc2ncn(-c3cc(OCC4CCCCC4)c(C(N)=O)s3)c2cc1OC", "note": "[GSK204559]", "%Inh": 0}, {"smiles": "Cc1cccc(-c2nc(Nc3ccncc3)c3sccc3n2)n1", "note": "[GW869641]", "%Inh": 18}, {"smiles": "O=C(Nc1ccc(Oc2ccc3nc(NC(=O)C4CC4)cn3n2)c(F)c1)c1cccn(-c2ccccc2)c1=O", "%Inh": 29}, {"smiles": "COC(=O)Nc1nc2cc(Oc3ccc(NC(=O)Nc4cc(C(F)(F)F)ccc4Cl)cc3)ccc2[nH]1.Cl", "note": "[GW697465]", "%Inh": 31}, {"smiles": "Cc1ccc(C(=O)Nc2ccc(Oc3ccc4nc(NC(=O)C5CC5)cn4c3)c(F)c2)c(=O)n1-c1ccccc1", "%Inh": 0}, {"smiles": "NC(=O)Nc1sc(-c2ccc(F)cc2)cc1C(N)=O", "note": "[GW789449]", "%Inh": 0}, {"smiles": "C[C@@H]1CNc2c(sc3ccc4nc(-c5ccncc5)ccc4c23)C(=O)N1", "%Inh": 55}, {"smiles": "CCN1CCN(CCCC(=O)Nc2n[nH]c3nc(-c4ccc(O)cc4)c(Br)cc23)CC1", "note": "[SB-731579]", "%Inh": 99.1}, {"smiles": "C[C@@H]1CNc2c(sc3ccc4nc(-c5ccc(O)cc5)ccc4c23)C(=O)N1", "%Inh": 54}, {"smiles": "Nc1nccc(-c2ccc3c(N)n[nH]c3c2)n1", "note": "[GSK1034945]", "%Inh": 36}, {"smiles": "c1ccc(Oc2ccc(Nc3ccnc4ccc(-c5ccccn5)cc34)cc2)cc1", "note": "[GW407034]", "%Inh": 0}, {"smiles": "CC(C(=O)NC1CCN(c2ccnc(Nc3ccc(F)cc3)n2)C1)c1ccc(Cl)cc1", "note": "(centres unmarked) [GSK1379713]", "%Inh": 9}, {"smiles": "CCn1c(-c2nonc2N)nc2cncc(CNC3CCNCC3)c21.Cl", "note": "[SB-747651]", "%Inh": 7}, {"smiles": "CN1CCN(CCCNc2nccc(-c3c(-c4ccc(F)cc4)nn4cc(C(N)=O)ccc34)n2)CC1", "note": "[GW622475]", "%Inh": 7}, {"smiles": "COc1cccc(CNC(=O)NC2CCN(c3ccnc(Nc4cc(OC)c(OC)c(OC)c4)n3)C2)c1", "note": "(centres unmarked) [GSK1379765]", "%Inh": 0}, {"smiles": "Cn1ccc2ncnc(Oc3ccc(NC(=O)Nc4cccc(C(F)(F)F)c4)c(F)c3)c21", "%Inh": 17}, {"smiles": "CC(=O)c1c(-c2ccncc2)[nH]c(-c2ccncc2)c1C", "note": "[GW493036]", "%Inh": 0}, {"smiles": "CCOC(=O)N1CCC(n2cnc(-c3ccc(F)cc3)c2-c2ccnc(N)n2)CC1", "note": "[SB-219952]", "%Inh": 18}, {"smiles": "C[C@@H](Oc1cc(-n2cnc3ccc(-c4ccncc4)cc32)sc1C(N)=O)c1ccccc1Cl", "note": "[GSK483724]", "%Inh": 0}, {"smiles": "CN(c1ccc2c(c1)nc(NCc1ccc(F)cc1)n2C)c1ccnc(Nc2ccc(CS(C)(=O)=O)cc2)n1.Cl", "note": "[GW813244]", "%Inh": 0}, {"smiles": "COc1cccc(C2=C(Nc3cccc(Cl)c3)C(=O)NC2=O)c1", "note": "[SB-341556]", "%Inh": 31}, {"smiles": "O=C(Nc1cccc(Oc2ccc3nccn3n2)c1)Nc1cccc(C(F)(F)F)c1", "%Inh": 0}, {"smiles": "O=C(NOCC1CC1)c1cc(Br)c(F)c(F)c1Nc1ccc(I)cc1Cl", "%Inh": 0}, {"smiles": "CN1CCN(CCNc2nc3cc(Oc4ccc(NC(=O)Nc5cc(C(F)(F)F)ccc5F)cc4)ccc3[nH]2)CC1.Cl.Cl", "note": "[GW768504]", "%Inh": 0}, {"smiles": "N#Cc1cccc(C(=O)NC2CCN(c3ccnc(Nc4ccc(F)cc4)n3)C2)c1", "note": "(centres unmarked) [GSK1379708]", "%Inh": 9}]}]}
